Reference: the supplement of paper PMC10681739
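For RUNX1 binding intensity (PBM fluorescence) in presence of ETS1, normalised to RUNX1-only experiment in this document: Full-length recombinant human ETS1 or RUNX1 bound to double-stranded 36-bp genomic probes on microarrays, detected by protein-specific primary antibody and Alexa488 secondary, spot fluorescence as median of four replicate spots.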
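For RUNX1 binding intensity (PBM fluorescence), RUNX1 alone in this document: Full-length recombinant human RUNX1 bound to double-stranded 36-bp genomic probes on a high-density microarray, scored as Alexa488 fluorescence per spot via anti-RUNX1 antibody, median of four replicate spots.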

The sequences below were run against T1, ETS1 (UniProt P14921) (assay: ETS1 binding intensity (PBM fluorescence), ETS1 alone (arbitrary fluorescence units); higher = stronger binding). Conditions: ETS1 concentration 1 nM; RUNX1 concentration 0 nM.
T1 sequence: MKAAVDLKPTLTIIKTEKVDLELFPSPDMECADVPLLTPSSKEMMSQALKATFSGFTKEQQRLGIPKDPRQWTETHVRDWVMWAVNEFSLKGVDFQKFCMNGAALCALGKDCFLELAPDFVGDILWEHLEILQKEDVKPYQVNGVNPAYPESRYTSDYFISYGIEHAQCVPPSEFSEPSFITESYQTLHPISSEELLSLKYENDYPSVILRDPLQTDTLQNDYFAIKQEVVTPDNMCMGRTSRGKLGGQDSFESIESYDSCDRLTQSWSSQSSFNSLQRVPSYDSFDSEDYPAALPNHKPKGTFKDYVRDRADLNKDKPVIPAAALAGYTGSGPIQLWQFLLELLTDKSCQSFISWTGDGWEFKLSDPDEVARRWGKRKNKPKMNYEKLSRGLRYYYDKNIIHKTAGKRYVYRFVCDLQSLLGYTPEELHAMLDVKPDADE
CAGCAGAGGCGCGGATGTGGTTAAACGAGTGCCGTC gave an ETS1 binding intensity of 775.
Sequence CCCAGCCCTGCTGCCGGATGTGGTGAGGCCCAGGTG has an ETS1 binding intensity of 5030.
Work on AGCTTGCCGGAAGCTGGTTGTTCGCTGCGGCGACCA yielded an ETS1 binding intensity of 4100.
Sequence GCCACACTGGCGGAAATGGTGGTTACTGTTCGAGCC has an ETS1 binding intensity of 3510.
TGGGGCTCTTCCTGCTTATGTGACCACAGCACCTTG showed an ETS1 binding intensity of 402.
CCATCCAGGAAGCTTATGGTGCAACCGCAGTGTGCC showed an ETS1 binding intensity of 483.
Work on TCCCACTGCGACGGAAGCACAGCGGTTAAGATTGCA yielded an ETS1 binding intensity of 821.
For GAAATCACATCCTTTTGCAAAACCACAGGTGTTTTG, the ETS1 binding intensity was 409.
For ATAGTCTCTTCCTGTGTTGCAAACCACAGGTCCACC, the ETS1 binding intensity was 743.
With CGGGCGAGCGCAGGATGCGGTTGTCGAACGCGCGGC the ETS1 binding intensity was 764.
TATCTCCTATCTCCAGGAAGTGGTTAGCCCTAGGAG was tested, and the ETS1 binding intensity was 3210.
Work on CTAGCAGGAAACAGACAGACCCAGCCACAGAATCTC yielded an ETS1 binding intensity of 470.
Sequence CGGGGACCACTGTCAGGATGTGGTCACTGGAGTCAC has an ETS1 binding intensity of 907.
In the case of CACCGACCGGAAGGGCCCCAAGGATCCCCGCAGCAG, the ETS1 binding intensity is reported as 2130.
With CCAGTACCCCACTTCCTGACCAAACCACAAAGGTCA the ETS1 binding intensity was 635.
With GATTGTTATGTCCGGAAACCGCTTATCAGAGCCCTG the ETS1 binding intensity was 2870.
With CAAGGCACCAACGGATGTGGTATCTGGTGAGGGCTT the ETS1 binding intensity was 2150.
Sequence TTGCCATTCCAGGAAATGAGCTTACCACATTGACTG has an ETS1 binding intensity of 1980.
Sequence ATGAGCTATTTCCTGCCTTGTGGTCAGAGCCAGACT has an ETS1 binding intensity of 1640.

The sequences below were run against RUNX1 (UniProt Q01196) (assay: RUNX1 binding intensity (PBM fluorescence), RUNX1 alone (arbitrary fluorescence units); higher = stronger binding). Conditions: RUNX1 concentration 2 nM; ETS1 concentration 0 nM.
RUNX1, sequence (Q01196 whole entry): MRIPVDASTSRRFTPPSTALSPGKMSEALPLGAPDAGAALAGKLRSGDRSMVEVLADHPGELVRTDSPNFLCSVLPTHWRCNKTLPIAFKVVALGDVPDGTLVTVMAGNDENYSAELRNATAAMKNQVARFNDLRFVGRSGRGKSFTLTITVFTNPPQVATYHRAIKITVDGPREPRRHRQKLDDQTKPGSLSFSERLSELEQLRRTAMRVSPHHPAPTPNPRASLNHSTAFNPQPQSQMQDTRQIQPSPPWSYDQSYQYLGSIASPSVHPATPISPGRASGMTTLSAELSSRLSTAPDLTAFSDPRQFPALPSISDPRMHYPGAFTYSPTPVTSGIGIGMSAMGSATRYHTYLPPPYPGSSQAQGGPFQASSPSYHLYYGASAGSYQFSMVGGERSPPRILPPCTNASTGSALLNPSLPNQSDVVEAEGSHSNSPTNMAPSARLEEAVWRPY
Protocol: (§1)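 Cooperative gcPBM on 36-bp genomic probes with neighbouring ETS1 and RUNX1 sites. Recombinant human RUNX1 (2 nM) was incubated alone or with ETS1 (25 nM) and detected with anti-RUNX1 antibody plus Alexa488 secondary. Values are medians over 4 replicate spots; the RUNX1+ETS1 data were normalised to the RUNX1-only data. The probes sit in constant array flanks that are not printed.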
Sequence GGGCAGCAGCAGACCGGAAACCACAGCCGACTAAGA has an RUNX1 binding intensity of 1160.
GCTCTGGGTCACACAGGATGTGGTTTTTGAAGTTTG showed an RUNX1 binding intensity of 1210.
ACCCAGTAGGGGCCAGGATGTGGTGAAAAGAGAATT was tested, and the RUNX1 binding intensity was 728.
With TCAAGTTTGGTAACAGGATGTGGTAGGAGGAACACA the RUNX1 binding intensity was 747.
In the case of CTCTGGCAGGAAGCTCTGAGGGCTAAACCACAAAAA, the RUNX1 binding intensity is reported as 989.
For AAAGCATTTCCTGCCTTGACTTAACCACAAGACAGG, the RUNX1 binding intensity was 1460.
With CCTGCGGATCACGGAAGTGGCTGCGGTCGGCGCCAT the RUNX1 binding intensity was 1360.
TGCTTAGCGGGAAGTGCTTACACCACAAAACAAGAC gave an RUNX1 binding intensity of 726.
ACCAACCGGAAGTGATCGTGTTGTGGCCGAAGGAGG showed an RUNX1 binding intensity of 785.
For CCTAGAACCGGAAGAGAAAGGGGCTGCGGTGCAGCA, the RUNX1 binding intensity was 845.
ATCACTTGTTTCCGCCAGCAAACCACAGGTCCCCAG showed an RUNX1 binding intensity of 1550.
CCTGCTGCTTCCGCCCGGAGTTGTTGTGGGCTCCAG gave an RUNX1 binding intensity of 806.
GAAGGAAGTGGAGACAGTAAGGGGAAACCACAAACC gave an RUNX1 binding intensity of 922.
Work on GCGCCCTCCAGGAAACGCCGCGGTTTACTGTCTGCC yielded an RUNX1 binding intensity of 912.
For CCAGCCGGAAGCCCCGCCCCCTAGAGGCACCGCGGA, the RUNX1 binding intensity was 1000.
With AAACAGGAAATCACAGCAGCGTTGCGGAGTGGAGCA the RUNX1 binding intensity was 754.
With GGCTCGGCAAACATCCGGCTCCGCGGTGGAACGGGA the RUNX1 binding intensity was 785.
With TTCAACAGGATGTGGGAACTTGACTCTCGCCGCAAA the RUNX1 binding intensity was 737.
GCCACACTTCCGGCGGGGCTGCGACCGCAGAGGGGC was tested, and the RUNX1 binding intensity was 1140.
CAAGCCAGGAAGAGGGCCCTCACCAGAAACCGCACT was tested, and the RUNX1 binding intensity was 907.
TGAAGTACTAGTCAAGGATGTGGTTTTACATAGCAG was tested, and the RUNX1 binding intensity was 923.
Work on CAGCAGAGGCGCGGATGTGGTTAAACGAGTGCCGTC yielded an RUNX1 binding intensity of 876.
CCCAGCCCTGCTGCCGGATGTGGTGAGGCCCAGGTG gave an RUNX1 binding intensity of 768.
AGCTTGCCGGAAGCTGGTTGTTCGCTGCGGCGACCA gave an RUNX1 binding intensity of 705.
GCCACACTGGCGGAAATGGTGGTTACTGTTCGAGCC was tested, and the RUNX1 binding intensity was 711.
TGGGGCTCTTCCTGCTTATGTGACCACAGCACCTTG was tested, and the RUNX1 binding intensity was 936.
CCATCCAGGAAGCTTATGGTGCAACCGCAGTGTGCC was tested, and the RUNX1 binding intensity was 943.
Work on TCCCACTGCGACGGAAGCACAGCGGTTAAGATTGCA yielded an RUNX1 binding intensity of 792.
For GAAATCACATCCTTTTGCAAAACCACAGGTGTTTTG, the RUNX1 binding intensity was 1320.
Work on ATAGTCTCTTCCTGTGTTGCAAACCACAGGTCCACC yielded an RUNX1 binding intensity of 1050.
With CGGGCGAGCGCAGGATGCGGTTGTCGAACGCGCGGC the RUNX1 binding intensity was 762.
TATCTCCTATCTCCAGGAAGTGGTTAGCCCTAGGAG was tested, and the RUNX1 binding intensity was 811.
Work on CTAGCAGGAAACAGACAGACCCAGCCACAGAATCTC yielded an RUNX1 binding intensity of 919.
With CGGGGACCACTGTCAGGATGTGGTCACTGGAGTCAC the RUNX1 binding intensity was 707.
Work on CACCGACCGGAAGGGCCCCAAGGATCCCCGCAGCAG yielded an RUNX1 binding intensity of 831.
Sequence CCAGTACCCCACTTCCTGACCAAACCACAAAGGTCA has an RUNX1 binding intensity of 2980.
For GATTGTTATGTCCGGAAACCGCTTATCAGAGCCCTG, the RUNX1 binding intensity was 861.
Sequence CAAGGCACCAACGGATGTGGTATCTGGTGAGGGCTT has an RUNX1 binding intensity of 846.
In the case of TTGCCATTCCAGGAAATGAGCTTACCACATTGACTG, the RUNX1 binding intensity is reported as 798.
ATGAGCTATTTCCTGCCTTGTGGTCAGAGCCAGACT showed an RUNX1 binding intensity of 1050.

Each sequence was assayed against RUNX1 (UniProt Q01196) (assay: RUNX1 binding intensity (PBM fluorescence) in presence of ETS1, normalised to RUNX1-only experiment (arbitrary fluorescence units); higher = stronger binding). Conditions: RUNX1 concentration 2 nM; ETS1 concentration 25 nM.
Protocol: as §1
GGGCAGCAGCAGACCGGAAACCACAGCCGACTAAGA gave an RUNX1 binding intensity of 3330.
GCTCTGGGTCACACAGGATGTGGTTTTTGAAGTTTG showed an RUNX1 binding intensity of 10400.
For ACCCAGTAGGGGCCAGGATGTGGTGAAAAGAGAATT, the RUNX1 binding intensity was 1020.
TCAAGTTTGGTAACAGGATGTGGTAGGAGGAACACA was tested, and the RUNX1 binding intensity was 1730.
CTCTGGCAGGAAGCTCTGAGGGCTAAACCACAAAAA gave an RUNX1 binding intensity of 1820.
In the case of AAAGCATTTCCTGCCTTGACTTAACCACAAGACAGG, the RUNX1 binding intensity is reported as 4320.
With CCTGCGGATCACGGAAGTGGCTGCGGTCGGCGCCAT the RUNX1 binding intensity was 4890.
TGCTTAGCGGGAAGTGCTTACACCACAAAACAAGAC was tested, and the RUNX1 binding intensity was 1750.
For ACCAACCGGAAGTGATCGTGTTGTGGCCGAAGGAGG, the RUNX1 binding intensity was 1590.
CCTAGAACCGGAAGAGAAAGGGGCTGCGGTGCAGCA gave an RUNX1 binding intensity of 1420.
In the case of ATCACTTGTTTCCGCCAGCAAACCACAGGTCCCCAG, the RUNX1 binding intensity is reported as 3750.
In the case of CCTGCTGCTTCCGCCCGGAGTTGTTGTGGGCTCCAG, the RUNX1 binding intensity is reported as 1870.
Sequence GAAGGAAGTGGAGACAGTAAGGGGAAACCACAAACC has an RUNX1 binding intensity of 1190.
In the case of GCGCCCTCCAGGAAACGCCGCGGTTTACTGTCTGCC, the RUNX1 binding intensity is reported as 1910.
For CCAGCCGGAAGCCCCGCCCCCTAGAGGCACCGCGGA, the RUNX1 binding intensity was 1270.
AAACAGGAAATCACAGCAGCGTTGCGGAGTGGAGCA was tested, and the RUNX1 binding intensity was 883.
With GGCTCGGCAAACATCCGGCTCCGCGGTGGAACGGGA the RUNX1 binding intensity was 1580.
TTCAACAGGATGTGGGAACTTGACTCTCGCCGCAAA showed an RUNX1 binding intensity of 3720.
Sequence GCCACACTTCCGGCGGGGCTGCGACCGCAGAGGGGC has an RUNX1 binding intensity of 3600.
CAAGCCAGGAAGAGGGCCCTCACCAGAAACCGCACT gave an RUNX1 binding intensity of 1150.
TGAAGTACTAGTCAAGGATGTGGTTTTACATAGCAG showed an RUNX1 binding intensity of 1340.
With CAGCAGAGGCGCGGATGTGGTTAAACGAGTGCCGTC the RUNX1 binding intensity was 3670.
Sequence CCCAGCCCTGCTGCCGGATGTGGTGAGGCCCAGGTG has an RUNX1 binding intensity of 5400.
Sequence AGCTTGCCGGAAGCTGGTTGTTCGCTGCGGCGACCA has an RUNX1 binding intensity of 1220.
With GCCACACTGGCGGAAATGGTGGTTACTGTTCGAGCC the RUNX1 binding intensity was 1560.
With TGGGGCTCTTCCTGCTTATGTGACCACAGCACCTTG the RUNX1 binding intensity was 1760.
Work on CCATCCAGGAAGCTTATGGTGCAACCGCAGTGTGCC yielded an RUNX1 binding intensity of 1620.
For TCCCACTGCGACGGAAGCACAGCGGTTAAGATTGCA, the RUNX1 binding intensity was 910.
GAAATCACATCCTTTTGCAAAACCACAGGTGTTTTG gave an RUNX1 binding intensity of 3340.
For ATAGTCTCTTCCTGTGTTGCAAACCACAGGTCCACC, the RUNX1 binding intensity was 2300.
In the case of CGGGCGAGCGCAGGATGCGGTTGTCGAACGCGCGGC, the RUNX1 binding intensity is reported as 1100.
Sequence TATCTCCTATCTCCAGGAAGTGGTTAGCCCTAGGAG has an RUNX1 binding intensity of 1870.
Sequence CTAGCAGGAAACAGACAGACCCAGCCACAGAATCTC has an RUNX1 binding intensity of 884.
In the case of CGGGGACCACTGTCAGGATGTGGTCACTGGAGTCAC, the RUNX1 binding intensity is reported as 1420.
Work on CACCGACCGGAAGGGCCCCAAGGATCCCCGCAGCAG yielded an RUNX1 binding intensity of 1380.
In the case of CCAGTACCCCACTTCCTGACCAAACCACAAAGGTCA, the RUNX1 binding intensity is reported as 8080.
Sequence GATTGTTATGTCCGGAAACCGCTTATCAGAGCCCTG has an RUNX1 binding intensity of 1590.
CAAGGCACCAACGGATGTGGTATCTGGTGAGGGCTT was tested, and the RUNX1 binding intensity was 2430.
TTGCCATTCCAGGAAATGAGCTTACCACATTGACTG was tested, and the RUNX1 binding intensity was 1070.
ATGAGCTATTTCCTGCCTTGTGGTCAGAGCCAGACT showed an RUNX1 binding intensity of 4330.
